# The campaign covered roughly 370,000 compounds. About 2,800 (0.76%) were called active. The entries come from a sample that favours actives as a whole. A number with no mark means an inactive call. Cut-off read from the data, not from the text of the source: active = inhibition above about 21%; inactive = the rest.
# Target: E3 ubiquitin-protein ligase UHRF1 (Homo sapiens) (UniProt Q96T88)
# Assay: blockers of UHRF1 binding to methyl-oligo – biochemical, TR-FRET, human UHRF1, single concentration, counter-screen for MBD2 inhibitor project, primary screen (AID 687016);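 note: UHRF1 SRA domain binding a hemimethylated CpG hairpin DNA probe; 0% = median of test compound wells and 100% = reference inhibitor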
# Conditions: UHRF1 binding to methylated oligo, at 4.4 µM, hits give high values
# E3 ubiquitin-protein ligase UHRF1 (Homo sapiens), sequence (Q96T88 whole entry, looked up, the tested form may be a part): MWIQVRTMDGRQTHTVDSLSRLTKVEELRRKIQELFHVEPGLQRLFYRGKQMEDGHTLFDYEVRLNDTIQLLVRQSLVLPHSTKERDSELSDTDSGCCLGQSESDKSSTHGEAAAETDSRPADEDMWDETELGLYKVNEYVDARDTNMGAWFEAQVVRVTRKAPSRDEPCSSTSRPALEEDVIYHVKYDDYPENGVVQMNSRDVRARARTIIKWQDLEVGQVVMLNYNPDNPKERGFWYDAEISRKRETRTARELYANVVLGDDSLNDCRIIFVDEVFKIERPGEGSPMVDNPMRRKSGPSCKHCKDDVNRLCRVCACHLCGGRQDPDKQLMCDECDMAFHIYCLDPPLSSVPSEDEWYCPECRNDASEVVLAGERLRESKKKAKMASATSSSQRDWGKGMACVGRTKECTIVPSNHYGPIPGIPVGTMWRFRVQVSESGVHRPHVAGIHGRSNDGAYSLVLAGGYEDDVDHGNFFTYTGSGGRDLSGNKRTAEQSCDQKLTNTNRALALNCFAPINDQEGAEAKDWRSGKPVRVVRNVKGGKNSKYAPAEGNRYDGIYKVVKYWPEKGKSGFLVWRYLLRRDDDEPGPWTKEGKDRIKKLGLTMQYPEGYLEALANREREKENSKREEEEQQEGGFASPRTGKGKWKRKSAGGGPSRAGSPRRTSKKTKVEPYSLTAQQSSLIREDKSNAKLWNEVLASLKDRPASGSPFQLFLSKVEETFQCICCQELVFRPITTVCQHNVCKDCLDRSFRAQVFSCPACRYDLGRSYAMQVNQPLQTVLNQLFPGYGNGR
row,Structure (SMILES),inhibition
1,O=C(NCc1ccco1)c1ccc([N+](=O)[O-])cc1Cl,2.58%
2,CCn1c(=O)n2n(c1=O)[C@@]1(C=C3CCCC[C@H]32)N=C(NC(=O)c2ccccc2)N(Cc2ccccc2)[C@H]1Cc1ccccc1,1.35%
3,Cc1cc(C)c2nc(-c3ccco3)cc(C(=O)O)c2c1,73.6% (active)
4,CC(Cc1cccs1)N(Cc1ccc(Cl)cc1)C(=O)c1ccncc1 (stereo not given),26.1% (active)
5,COc1cccc(N2CCN(CC(=O)N(C)Cc3ccc(F)cc3)CC2)c1,-0.26%
6,Cc1ccc(Cn2cc(CN3[C@@H](C)COc4cc(Br)ccc4S3(=O)=O)nn2)cc1,-1.6%
7,COc1ccc(CN2C/C(=C/c3ccccc3)N3C(=O)C[C@@H](c4ccccc4)N=C23)c(OC)c1,-0.02%
8,CC(C)C(=O)N1CCN(c2nc(-c3ccccc3)c3c(c2C#N)CC(C)(C)OC3)CC1,-0.61%
9,c1ccc(CNCc2ccc(CNCc3ccccc3)cc2)cc1,-2.85%
10,CCN1CCN(C(=O)N[C@@H](C(=O)N[C@@H]2C(=O)N3C(C(=O)O)=C(CSc4nnnn4C)CS[C@H]23)c2ccc(O)cc2)C(=O)C1=O,-2.2%
11,Cc1cc(C)nc(NC(=S)N2CCN(c3ccc(C(F)(F)F)cn3)CC2)c1,-0.11%
12,CSc1ccc(C=Nn2c(-c3ccc(F)cc3)n[nH]c2=S)cc1,-0.35%
13,CCCC[C@H]1C2CC(OC(=O)NCc3ccccc3)C(C2)[C@H]2CCCCN21 (stereo not given in full),2.4%
14,CC1CCN(c2ccc(C(=O)O)cc2NS(=O)(=O)c2ccc(Br)s2)CC1,-1.98%
15,CC(C)(C)NC(=O)NC(=O)CN1CCC(Cc2ccccc2)CC1,38.1% (active)
16,O=S1(=O)c2ccc(Br)cc2OC[C@@H](Cc2ccccc2)N1Cc1cn(Cc2ccco2)nn1,-5.15%
17,O=C(CN1CCCCCC1)Nc1ccc(S(=O)(=O)N2CCCCC2)cc1,62.1% (active)
18,OC(C#CCN1CCOCC1)(c1ccccc1)C1CCCCC1 (stereo not given),1.93%
19,O=C(NCC1COc2ccccc2O1)c1ccc(NC(=O)c2cc(F)ccc2F)cc1 (stereo not given),-0.34%
20,CCCCCCN1CCS(=O)(=O)N(Cc2ccc(C(F)(F)F)cc2)C(C(=O)OC)C1 (stereo not given),-2.34%
21,CCCCCCCCNS(=O)(=O)/C=C/c1cc(C)ccc1CNC(=O)OC(C)(C)C,-7.08%
22,COC(=O)c1ccc2nc(-c3ccc(Cl)cc3)c(Cc3cccc(F)c3)n2c1,10.2%
23,Cc1ccc(NC(=O)C2CCCN(S(=O)(=O)c3c(C)noc3C)C2)c(C)c1 (stereo not given),-1.46%
24,COC(=O)[C@]12C[C@H](CC(=O)NCc3ccccc3)C(=O)N(CCc3ccc(OC)c(OC)c3)C1=C[C@H](C(C)(C)C)O[C@@H]2C,-1.24%
25,O=C(CCCCCN1C(=O)C2C3C=CC(C3)C2C1=O)Nc1ccccc1 (stereo not given),-1.94%
26,Cc1cccc(C(=O)Nc2c(-c3ccc(F)cc3)nc3ncccn23)c1,-2.59%
27,COC(=O)c1ccc2nc(-c3ccc(F)cc3)c(Cc3ccc(C)cc3)n2c1,22.9% (active)
28,CC(C)c1ccc(NC2CCCN(C(=O)c3ccncc3)C2)cc1 (stereo not given),1.9%

row,Structure (SMILES),inhibition
1,CN(C)CCNC(=O)c1ccc(Cl)c2cc3ccccc3nc12,30.7% (active)
2,COc1ccc(C#CCNCc2ccc(OC)cc2OC)cc1,-1.17%
3,CCOC(=O)[C@@]12CN(C(=O)OC(C)(C)C)CC=C1N(Cc1ccc(OC)cc1)C(=O)[C@H]2CC(=O)NCc1ccc(OC)c(OC)c1,-2.61%
4,COc1nc(Oc2ccc(=O)n(C)n2)nc(N(C)C)n1,-0.4%
5,CS(=O)(=O)c1cccc(-c2ccc3nncn3c2)c1,4.75%
6,COc1ccc(N2CCN(C(=O)CNC(=O)c3ccc(C(C)(C)C)cc3)CC2)cc1,-2.46%
7,C[C@@H]1CN([C@@H](C)CO)C(=O)c2cccc(NC(=O)Nc3cccc4ccccc34)c2O[C@H]1CN(C)S(=O)(=O)c1ccccc1F,-3.8%
8,COc1cc2[nH]c(=S)n(CCN3CCCCC3C)c(=O)c2cc1OC (stereo not given),8.11%
9,Cc1ccc(-c2nc(C3CCCN(S(=O)(=O)c4ccc(Br)s4)C3)no2)cc1 (stereo not given),1.59%
10,O=C(CSc1nc2ccccc2s1)NN=Cc1ccc(O)cc1O,-4.05%
11,Cc1ccc(COC(=O)CN2C(=O)NC3(CCCC3)C2=O)cc1,42.5% (active)
12,O=C(Nc1nc(-c2ccco2)c(-c2ccco2)s1)c1ccco1,51.4% (active)
13,C[C@H]1CN([C@@H](C)CO)S(=O)(=O)c2ccc(-c3cccc(F)c3)cc2O[C@@H]1CN(C)C,0.38%
14,C=CCc1cccc2cc(C(=O)N3CCN(C(=O)OCC)CC3)c(=O)oc12,-2.84%
15,O=C(CCS(=O)(=O)c1ccc(Br)cc1)NCCc1ccc(Cl)cc1,0.15%
16,COc1ccc(-c2nnc(SCC(=O)c3ccc4c(c3)OCCO4)o2)cc1,-0.81%
17,CC(=O)OCCN1CCCC12CCC(c1ccccc1)CC2 (stereo not given),0.81%
18,O=C(OC12CCCN(C1)/C(=C/c1ccccc1)C2)c1ccco1 (stereo not given),3.41%
19,Clc1ccc(-n2c(COc3ccccc3)nnc2SCc2nc3ccccc3[nH]2)cc1,-1.31%
20,COC(=O)[C@]12C[C@H](CC(=O)NCc3cccs3)C(=O)N(CCc3ccc(OC)c(OC)c3)C1=C[C@H](C(C)C)O[C@@H]2C1CC1,-0.69%
21,C[C@H](C(=O)N(C)c1ccccc1)[C@@H](O)c1ccc(Cl)cc1,-0.97%
22,Cc1ccc(Cn2nnc3c(=O)n(CC(=O)N4CCCCC4)cnc32)cc1,0.43%
23,CCC(CO)Nc1cccc2c1S(=O)(=O)N(Cc1cn(Cc3ccccc3C(F)(F)F)nn1)Cc1ccccc1O2 (stereo not given),2.09%
24,O=C(N1CCOCC1)N1CC[C@H]2[C@H](CCCN2Cc2ccc(F)cc2)C1,-1.64%
25,N#Cc1ccccc1CN1C(=O)S/C(=C/c2cccn2-c2cccc(C(=O)O)c2)C1=O,21.4% (active)
26,CC(C)CNc1cccc2c1S(=O)(=O)N(Cc1cn(Cc3ccc(Cl)cc3)nn1)Cc1ccccc1O2,2.31%
27,COc1ccc(-n2c(C)cc(C(=O)CSc3nnc(-c4cccs4)o3)c2C)cc1,23.6% (active)
